Data from the supplement of paper PMC3334620.
Whole data set: some 33,000 sequences, median “E-score (-0.5 to 0.5)” near -0.054, cut for the highest 2% near 0.35. The full list was thinned out, with the highest values kept by preference.

biological target: T1, Stb5 (UniProt P38699); assay: PBM E-score (8-mer binding enrichment) (E-score (-0.5 to 0.5)); higher = stronger / more preferred TF binding; settings: protein concentration: 200 nM; construct: GST-full length
T1 sequence: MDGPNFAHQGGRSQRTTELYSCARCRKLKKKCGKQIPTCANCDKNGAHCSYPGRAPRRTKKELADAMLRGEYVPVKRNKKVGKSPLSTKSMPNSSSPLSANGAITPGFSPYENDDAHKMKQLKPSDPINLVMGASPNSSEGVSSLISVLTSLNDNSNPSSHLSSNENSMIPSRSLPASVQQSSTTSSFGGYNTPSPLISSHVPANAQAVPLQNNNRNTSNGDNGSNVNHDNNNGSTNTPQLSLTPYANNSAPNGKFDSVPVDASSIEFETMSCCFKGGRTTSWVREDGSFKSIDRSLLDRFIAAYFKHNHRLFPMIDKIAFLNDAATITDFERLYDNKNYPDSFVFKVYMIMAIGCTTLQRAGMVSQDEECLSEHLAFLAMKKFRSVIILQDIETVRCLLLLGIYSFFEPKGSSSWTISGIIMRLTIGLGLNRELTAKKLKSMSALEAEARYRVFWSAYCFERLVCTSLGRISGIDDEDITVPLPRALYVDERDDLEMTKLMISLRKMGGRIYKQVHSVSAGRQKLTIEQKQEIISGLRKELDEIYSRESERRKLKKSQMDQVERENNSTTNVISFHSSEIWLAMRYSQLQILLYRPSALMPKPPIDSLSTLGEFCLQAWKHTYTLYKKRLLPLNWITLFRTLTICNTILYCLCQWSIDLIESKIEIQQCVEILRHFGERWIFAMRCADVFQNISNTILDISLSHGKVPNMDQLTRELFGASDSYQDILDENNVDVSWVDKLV
How it was run: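 PURExpress in vitro transcription/translation supplied GST-tagged yeast transcription factors, either full-length or DNA-binding domain. Applied at about 100-200 nM to universal all-10-mer Agilent arrays double-stranded by primer extension, the bound protein was detected with fluorescent anti-GST. E-scores, modified Wilcoxon-Mann-Whitney statistics, were given by the Universal PBM Analysis Suite to ungapped eight-base words pooled with their reverse complements after masliner normalisation.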

Sequence | PBM E-score
AATACCCT | -0.00882
AGCGGTAC | 0.347
CTATCTCC | 0.235
CGGCGGCC | 0.242
CAACACTG | -0.305
CCTGCTGA | -0.216
AATTGGCC | -0.224
AACCGCCT | 0.0427
ACGGTGCT | 0.409
AAGCCCGA | 0.43
CAAAGCCC | 0.285
AGACAGGG | -0.161
GCAGTTGA | -0.177
CAGGTGTA | -0.204
AGATAAGC | -0.142
ACGGGGAT | 0.415
ACCGGCAT | 0.337
ATCTCCAG | 0.0194
ATCTACAT | -0.193
AGTATTAA | -0.0112
AGCTTTTG | -0.139
CCCGTTTA | 0.188
ATTGCATA | -0.0781
GACCAAAC | -0.0734
AAATTCGA | 0.0745

Sequence | PBM E-score
GGGGTATA | 0.26
AAGGCCTG | -0.0882
CTCAAATC | -0.136
AGGCGGGA | 0.234
CGGTGAAG | 0.12
CCCGACAC | 0.34
CTTGGCAC | -0.106
AGCGCCGG | 0.376
CATGCCGG | 0.344
CACCGGAA | 0.293
GAGCGGCA | 0.357
AGAACCAC | 0.0238
CTCTTATC | -0.11
CACCGAGA | 0.151
AGCGGACT | 0.39
TCAGCAGA | -0.329
ACCCCGAG | 0.351
GATCCGGA | 0.227
GCGATTCA | 0.00506
ACCGCCAT | 0.265
CCAAGGTA | -0.11
AGCCGCCC | 0.144
AATGACCA | -0.133
ACCCCTAC | -0.171
GGCCGACA | 0.327

Sequence | PBM E-score
AATACTGA | -0.19
CGCCGCCA | 0.348
CCTAGGTC | -0.15
CCTGAGCG | -0.0867
AGCTCCTC | -0.184
CATTGGCC | -0.214
ACCGGACA | 0.321
CCTTTGCG | 0.03
ATCGGCAT | 0.363
ATTTATTG | -0.0662
AGCGGCGC | 0.363
ATGAAAAC | 0.116
CCCAAGGA | -0.0196
ACGGACCA | 0.237
GAGAGTGC | -0.209
AACCGGAC | 0.28
CTGACAGA | -0.0917
AGTCGAAT | -0.199
CGGTTTTA | 0.41
AGTCGGGG | 0.363
CTATCGGA | 0.402
AAACCCGC | 0.414
AATTACCG | 0.395
GGTCCGAC | 0.411
CCCTCTCA | -0.284

Sequence | PBM E-score
ACGGAGCT | 0.373
CCCGCTGC | 0.209
AAGTCCTA | 0.0926
CGTCGGGC | 0.361
CGAGTTTC | -0.0887
CAACCGTC | -0.0245
CCCATGCC | 0.0152
TCAAGTCA | -0.175
AGGCAATA | -0.0408
ATCGGCGA | 0.272
CGGCGCCA | 0.377
GCGCCGTA | 0.253
ACGCCGGG | 0.306
CGGCGATA | 0.463
CAGAATCC | -0.0711
AGACCGCC | 0.364
TACGCCGA | 0.299
CCTTGGCA | -0.227
AGAATTCG | -0.146
ACCGCCCG | 0.345
GTCACCGA | 0.285
CGGCGTCC | 0.277
AACCGTAG | -0.118
ATCTCCCC | 0.0718
AAGTTCCT | -0.098

Sequence | PBM E-score
AACCCGCG | 0.231
ATCTCTCC | 0.216
TTCTCAAA | -0.128
ACGGGCCA | 0.169
CTGGTTAA | -0.102
GACACCGC | 0.454
CAACCCCC | 0.14
AGGGCCTA | 0.0959
CAGAGTGG | -0.19
AACAGCGG | 0.366
GCGGGCAA | 0.171
AGTCCGAC | 0.436
GTTTCTTA | 0.00445
GTACCGAA | 0.145
AACACTGT | -0.22
ACCTGACA | -0.145
CGGCCATC | 0.157
CATATCCG | 0.15
GGACTCAC | 0.0404
AAGTCCGT | 0.454
GGTGATAA | 0.415
TGGACACA | -0.0717
AACCGTCG | 0.212
ACGGGCAC | 0.105
AACCGCGA | 0.272

Sequence | PBM E-score
CCGATGCG | 0.339
GGGACCGA | 0.257
CGGGGACC | 0.051
ATGCACTA | -0.0627
ATGGCAAA | -0.0403
GATGCCCA | -0.136
ATAATACG | 0.153
CGCCGGAA | 0.168
ATGATCGG | 0.297
CTCCGGAC | 0.381
GGGACTGA | -0.172
ACCTTTGC | -0.0619
ACCGTCTC | 0.0885
CTCCATAC | -0.0338
CTCATCGC | -0.0444
AATGGCAT | 0.0389
CGGCATCC | 0.224
AACACCGT | 0.472
GACCGGAC | 0.387
AAATCCGC | 0.354
CCGGGTCA | 0.176
AGGTCCTG | -0.205
CCCTCGAA | -0.222
AAGTGAAC | -0.129
ACACCGTC | 0.424

Sequence | PBM E-score
ACGCTTAG | -0.072
AATCCCGT | 0.419
CAGTTCGG | 0.206
AGGCCGTG | 0.212
AATTACCC | 0.0888
GGGATGAA | 0.0485
CTAGTACC | 0.226
CTGCGGTA | 0.254
GACACCAA | -0.124
AGCCGCGC | 0.173
CACCGATA | 0.351
CTCACCGC | 0.164
GCGGTGGA | 0.177
CACCGCAG | 0.344
ATACCCCA | -0.0468
ACACCTCC | 0.0978
AATGCGGA | 0.2
AAGGACCT | 0.00048
ACGGCGTG | 0.208
ATACCTCG | -0.173
ATTCCGTC | 0.141
ATAGAGTG | -0.054
